This excerpt belongs to a sample that is enriched for the strongest signals.
What was measured:
Test in all cases: glycan array binding signal (z-score within array); higher = stronger binding
Conditions in all cases: glycan notation: IUPAC condensed, linker removed
[1] = target: Gal(b1-4)GlcNAc(b1-3)Gal(b1-4)GlcNAc(b1-3)Gal(b1-4)GlcNAc(b1-3)Gal(b1-4)GlcNAc(b1-3)Gal(b1-4)GlcNAc(b1-3)Gal(b1-4)GlcNAc(b1-2)Man(a1-3)[Gal(b1-4)GlcNAc(b1-3)Gal(b1-4)GlcNAc(b1-3)Gal(b1-4)GlcNAc(b1-3)Gal(b1-4)GlcNAc(b1-3)Gal(b1-4)GlcNAc(b1-3)Gal(b1-4)GlcNAc(b1-2)Man(a1-6)]Man(b1-4)GlcNAc(b1-4)GlcNAc
Method in brief: (§1)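 Negative Z-scores can be read as non-binding. The Z-score is calculated within each array and then averaged across arrays of one protein sequence at different concentrations or buffers and across linkers. Arrays, 3228 in all, were curated from the Consortium for Functional Glycomics database and kept only where the protein sequence was available.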

[2] = target: Gal(b1-4)GlcNAc(b1-6)GalNAc
Method in brief: as §1

[3] = target: Gal(b1-4)GlcNAc(b1-6)[Gal(b1-3)]GalNAc
Method in brief: as §1

[4] = target: Gal3S(b1-4)[Fuc(a1-3)]GlcNAc
Method in brief: as §1

[5] = target: GalNAc(a1-3)GalNAc(b1-3)Gal(a1-4)Gal(b1-4)GlcNAc
Method in brief: as §1

Glc(a1-4)Glc = target: Glc(a1-4)Glc
Method in brief: as §1

[6] = target: GlcA3S(b1-3)Gal(b1-4)GlcNAc(b1-3)Gal(b1-4)Glc
Method in brief: as §1

[7] = target: GlcNAc(a1-4)Gal(b1-3)GlcNAc
Method in brief: as §1

[8] = target: GlcNAc(a1-4)Gal(b1-4)GlcNAc(b1-3)Gal(b1-4)Glc
Method in brief: as §1

[9] = target: GlcNAc(b1-3)Gal(b1-4)GlcNAc(b1-2)Man(a1-3)[GlcNAc(b1-3)Gal(b1-4)GlcNAc(b1-2)Man(a1-6)]Man(b1-4)GlcNAc(b1-4)[Fuc(a1-6)]GlcNAc
Method in brief: as §1

[10] = target: GlcNAc(b1-3)Gal(b1-4)GlcNAc(b1-2)[GlcNAc(b1-3)Gal(b1-4)GlcNAc(b1-6)]Man(a1-6)[GlcNAc(b1-3)Gal(b1-4)GlcNAc(b1-2)Man(a1-3)]Man(b1-4)GlcNAc(b1-4)GlcNAc
Method in brief: as §1

[11] = target: GlcNAc(b1-3)Gal(b1-4)GlcNAc(b1-3)Gal(b1-4)GlcNAc(b1-2)Man(a1-3)[GlcNAc(b1-3)Gal(b1-4)GlcNAc(b1-3)Gal(b1-4)GlcNAc(b1-2)Man(a1-6)]Man(b1-4)GlcNAc(b1-4)[Fuc(a1-6)]GlcNAc
Method in brief: as §1

[12] = target: GlcNAc(b1-3)[GlcNAc(b1-4)][GlcNAc(b1-6)]GlcNAc
Method in brief: as §1

[13] = target: GlcNAc(b1-4)GlcNAc(b1-4)GlcNAc(b1-4)GlcNAc(b1-4)GlcNAc
Method in brief: as §1

GlcNAc(b1-6)GalNAc = target: GlcNAc(b1-6)GalNAc
Method in brief: as §1

[14] = target: GlcNAc6S(b1-3)Gal(b1-4)GlcNAc
Method in brief: as §1

[15] = target: Man(a1-2)Man(a1-2)Man(a1-3)Man
Method in brief: as §1

Man(a1-3)[Man(a1-6)]Man = target: Man(a1-3)[Man(a1-6)]Man
Method in brief: as §1

[16] = target: Man(a1-3)[Man(a1-6)]Man(a1-6)[Man(a1-2)Man(a1-3)]Man(b1-4)GlcNAc(b1-4)GlcNAc
Method in brief: as §1

[17] = target: Man(a1-3)[Man(a1-6)]Man(b1-4)GlcNAc(b1-4)GlcNAc
Method in brief: as §1

Man(a1-6)Man = target: Man(a1-6)Man
Method in brief: as §1

[18] = target: Neu5Ac(a2-3)Gal(b1-3)GalNAc
Method in brief: as §1

[19] = target: Neu5Ac(a2-3)Gal(b1-4)GlcNAc(b1-2)Man(a1-3)[Neu5Ac(a2-3)Gal(b1-4)GlcNAc(b1-2)Man(a1-6)]Man(b1-4)GlcNAc(b1-4)[Fuc(a1-6)]GlcNAc
Method in brief: as §1

[20] = target: Neu5Ac(a2-3)Gal(b1-4)GlcNAc(b1-3)Gal(b1-4)GlcNAc(b1-3)Gal(b1-4)GlcNAc(b1-2)Man(a1-3)[Neu5Ac(a2-3)Gal(b1-4)GlcNAc(b1-3)Gal(b1-4)GlcNAc(b1-3)Gal(b1-4)GlcNAc(b1-2)Man(a1-6)]GalNAc
Method in brief: as §1

[21] = target: Neu5Ac(a2-3)Gal(b1-4)GlcNAc(b1-6)GalNAc
Method in brief: as §1

[22] = target: Neu5Ac(a2-3)Gal(b1-4)[Fuc(a1-3)]GlcNAc(b1-3)GalNAc
Method in brief: as §1

[23] = target: Neu5Ac(a2-3)[GalNAc(b1-4)]Gal(b1-4)Glc
Method in brief: as §1

[24] = target: Neu5Ac(a2-6)Gal(b1-3)GlcNAc(b1-3)[Gal(b1-4)GlcNAc(b1-6)]Gal(b1-4)Glc
Method in brief: as §1

[25] = target: Neu5Ac(a2-6)Gal(b1-4)GlcNAc(b1-2)Man(a1-3)[Man(a1-6)]Man(b1-4)GlcNAc(b1-4)GlcNAc
Method in brief: as §1

[26] = target: Neu5Ac(a2-6)Gal(b1-4)GlcNAc(b1-2)Man(a1-3)[Neu5Ac(a2-6)Gal(b1-4)GlcNAc(b1-2)Man(a1-6)]Man(b1-4)GlcNAc(b1-4)GlcNAc
Method in brief: as §1

B1: RBMC1 (Vibrio cholerae) (protein)
chain: QQSQRVVTADNLMYLRSGFAIDAIGTTVNNLVGGPVQGTNGGVLRAPIALDQLQSVEVTSGLYNWGGYHIVAIKFTMKDGSSVLLGSTHYASNKKVETYTVPQGKRIKQINVWTGGWLVEGFQFVY
- glycan array binding signal (z-score) [1]: 0.712
- glycan array binding signal (z-score) [2]: -0.186
- glycan array binding signal (z-score) [3]: 0.163
- glycan array binding signal (z-score) [4]: -0.188
- glycan array binding signal (z-score) [5]: -0.064
- glycan array binding signal (z-score) (Glc(a1-4)Glc): -0.216
- glycan array binding signal (z-score) [6]: -0.217
- glycan array binding signal (z-score) [7]: -0.355
- glycan array binding signal (z-score) [8]: -0.284
- glycan array binding signal (z-score) [9]: 2.83
- glycan array binding signal (z-score) [10]: -0.295
- glycan array binding signal (z-score) [11]: 2.5
- glycan array binding signal (z-score) [12]: -0.158
- glycan array binding signal (z-score) [13]: -0.358
- glycan array binding signal (z-score) (GlcNAc(b1-6)GalNAc): -0.289
- glycan array binding signal (z-score) [14]: -0.267
- glycan array binding signal (z-score) [15]: -0.395
- glycan array binding signal (z-score) (Man(a1-3)[Man(a1-6)]Man): 0.002
- glycan array binding signal (z-score) [16]: 0.166
- glycan array binding signal (z-score) [17]: 1.13
- glycan array binding signal (z-score) (Man(a1-6)Man): 1.1
- glycan array binding signal (z-score) [18]: -0.226
- glycan array binding signal (z-score) [19]: 3.39
- glycan array binding signal (z-score) [20]: 0.281
- glycan array binding signal (z-score) [21]: -0.114
- glycan array binding signal (z-score) [22]: -0.194
- glycan array binding signal (z-score) [23]: -0.432
- glycan array binding signal (z-score) [24]: -0.461
- glycan array binding signal (z-score) [25]: 10.4
- glycan array binding signal (z-score) [26]: 4.94

— the supplement of paper PMC8728848
